For 29 compounds, efficacy, AC50 and outcome results are on record in PubChem BioAssay (NCATS).

Structures are written as SMILES. Unmarked numbers belong to inactive results. For some of these results: Entries with a potency or affinity are not part of this list. Active and inactive are the calls of the source. How the calls were made is not given here.

The conditions of experiment [1]: Ebola virus entry assay, green fluorescence channel.
The conditions of experiment [2]: Ebola virus entry assay, blue channel fluorescence.
For experiment [3] the following is noted: Ebola virus entry assay, ratio channel.
The conditions of experiment [4]: Ebola virus entry assay, green channel fluorescence.
The conditions of experiment [5]: Ebola virus entry assay, reporter ratio channel; Channel type: primary.
Wherever efficacy is given: 0% is about no effect.

Take `C=CC[N+]1([C@H]2C[C@H]3[C@@H]4CC[C@H]5C[C@H](OC(C)=O)[C@@H](N6CCCCC6)C[C@]5(C)[C@H]4CC[C@]3(C)[C@H]2OC(=O)CC)CCCCC1`: the efficacy in experiment [1] was 47.7%. The AC50 (as a rule, the concentration giving half of the maximal activity seen) was 14.1 µM (active) in experiment [2] and 28.2 µM (active) in experiment [5]. Moreover, the outcome in experiment [3] and in experiment [4] was inactive.
`Nc1ccc(N=Nc2ccccc2)c(N)n1`: the efficacy in experiment [1] was -23.7%. In addition, the AC50 in experiment [2] and in experiment [5] was 39.8 µM (active) throughout. The result in experiment [3] and in experiment [4] was inactive.
As for `Cc1cc(N)c2cc(NC(=O)Nc3ccc4nc(C)cc(N)c4c3)ccc2n1`, the efficacy in experiment [1] was 18%. Besides, the values for the AC50 in experiment [2], in experiment [3] and in experiment [5] were 22.4 µM (active), 20 µM (active) and 20 µM (active), respectively. In addition, the compound was called inactive in experiment [4].
Turning to `CCC1Nc2cc(Cl)c(S(N)(=O)=O)cc2S(=O)(=O)N1` (stereo not given), the efficacy in experiment [1] is -28.2%. Besides, the call in experiment [2], in experiment [3], in experiment [4] and in experiment [5] was inactive.
For the compound `CC(C)(C)C(=O)C(Oc1ccc(Cl)cc1)n1ccnc1` (stereo not given), the efficacy in experiment [1] was 12.3%. Also, the AC50 in experiment [2] and in experiment [5] was 39.8 µM (active) in each case. The outcome in experiment [3] and in experiment [4] was inactive.
For `C/C=C(/C(=C/C)c1ccc(O)cc1)c1ccc(O)cc1`, in experiment [1], the efficacy is -16.1%. In addition, the AC50 in experiment [2] was 28.2 µM (active). Besides, the result in experiment [3], in experiment [4] and in experiment [5] was inactive.
Consider `CC(C)OC(=O)c1cc2c(OCC(O)CNC(C)(C)C)cccc2[nH]1` (stereo not given), for which the efficacy in experiment [1] was -19.4%. For the same compound, the AC50 in experiment [2] is 28.2 µM (active); in experiment [3], 31.6 µM (active); in experiment [5] it was 31.6 µM (active). For the same compound, in experiment [4], the result was inactive.
Take `Cn1cnc2c1c(=O)[nH]c(=O)n2C`: in experiment [1], the efficacy is -13.7%. Moreover, the compound was called inactive in experiment [2], in experiment [3], in experiment [4] and in experiment [5].
As for `CC[C@H](c1ccc(O)cc1)[C@@H](CC)c1ccc(O)cc1`, the efficacy in experiment [1] was -12.4%. Moreover, the AC50 in experiment [2] was 20 µM (active); in experiment [3], 25.1 µM (active); in experiment [5], 25.1 µM (active). Also, the compound was classed as inactive in experiment [4].
`CN(Cc1ccc(C(C)(C)C)cc1)Cc1cccc2ccccc12`: the efficacy in experiment [1] is -29.5%. In addition, the AC50 in experiment [2] is 35.5 µM (active); in experiment [5] it was 39.8 µM (active). Moreover, the result in experiment [3] and in experiment [4] was inactive.
Take `Oc1c(Cl)cc(Cl)cc1Sc1cc(Cl)cc(Cl)c1O`: the efficacy in experiment [1] was -26.7%. In addition, the AC50 in experiment [2] was 11.2 µM (active); in experiment [3], 22.4 µM (active); in experiment [5], 22.4 µM (active). Also, the compound was classed as inactive in experiment [4].
Turning to `CCC(C)(C)c1ccc(CC(C)CN2C[C@@H](C)O[C@@H](C)C2)cc1` (stereo not given in full), in experiment [1], the efficacy is -29.5%. In addition, the AC50 in experiment [2] and in experiment [5] was 39.8 µM (active) in each case. Moreover, the result in experiment [3] and in experiment [4] was inactive.
With `C#CC1(O)CC[C@H]2[C@@H]3CCC4=CCCC[C@@H]4[C@H]3CC[C@@]21C` (stereo not given in full), the efficacy in experiment [1] was 7.54%. The AC50 in experiment [2], in experiment [3] and in experiment [5] was 22.4 µM (active) each time. Moreover, the compound was called inactive in experiment [4].
With `CC(=O)Oc1ccc(C(c2ccc(OC(C)=O)cc2)c2ccccn2)cc1`, in experiment [1], the efficacy is -19%. The compound was classed as inactive in experiment [2], in experiment [3], in experiment [4] and in experiment [5].
As to `O=c1oc2c(O)c(O)cc3c(=O)oc4c(O)c(O)cc1c4c23`, in experiment [1], the efficacy was 33.8%. Further, the AC50 in experiment [2], in experiment [3] and in experiment [5] was 11.2 µM (active) throughout. In addition, the result in experiment [4] was inactive.
Turning to `Cc1ccc(CCn2c3c(c4cc(Cl)ccc42)CN(C)CC3)cn1`, in experiment [1], the efficacy is 26.4%. Further, the AC50 in experiment [2] is 14.1 µM (active); in experiment [3] it was 17.8 µM (active); in experiment [5] it was 17.8 µM (active). In addition, in experiment [4], the call was inactive.
For the compound `CC(CNC1CCCCC1)OC(=O)c1ccccc1` (stereo not given), in experiment [1], the efficacy is 19.5%. The AC50 in experiment [2], in experiment [3] and in experiment [5] was 8.91 µM (active) throughout. For the same compound, the compound was classed as inactive in experiment [4].
In the case of `CC(C)(C)C(=O)OCOC(=O)[C@@H]1N2C(=O)[C@@H](NC(=O)[C@H](N)c3ccccc3)[C@H]2SC1(C)C`, the efficacy in experiment [1] is 35%. The results for the AC50 in experiment [2], in experiment [3] and in experiment [5] were 12.6 µM (active), 20 µM (active) and 20 µM (active), respectively. In addition, in experiment [4], the call was inactive.
As to `CN1CCN(c2cc3c(cc2F)c(=O)c(C(=O)O)cn3-c2ccc(F)cc2)CC1`, the efficacy in experiment [1] was 8.5%. Besides, the call in experiment [2], in experiment [3], in experiment [4] and in experiment [5] was inactive.
Take `CCCOc1ccccc1-c1nc2n[nH]nc2c(=O)[nH]1`: the efficacy in experiment [1] is 11%. The result in experiment [2], in experiment [3], in experiment [4] and in experiment [5] was inactive.
Take `c1ccc(CCNc2nc(-c3ccccc3)cs2)cc1`: in experiment [1], the efficacy was 29.5%. The AC50 in experiment [2] and in experiment [5] was 39.8 µM (active) each time. Further, the result in experiment [3] and in experiment [4] was inactive.
Regarding `O=C(Nc1ncc([N+](=O)[O-])s1)c1cccs1`, the efficacy in experiment [1] was -37.9%. The result in experiment [2], in experiment [3], in experiment [4] and in experiment [5] was inactive.
For the compound `CCN1CCN(c2cc(-c3ccc(F)cc3)c3c(n2)CCCCCC3)CC1`, in experiment [1], the efficacy is 32.1%. Besides, the AC50 in experiment [2] was 1.41 µM (active); in experiment [3] it was 1.78 µM (active); in experiment [5] it was 1.78 µM (active). Moreover, the compound was called inactive in experiment [4].
For the compound `Cc1cc(=O)oc2cc(O)ccc12`, in experiment [1], the efficacy is -26.6%. For the same compound, the call in experiment [2], in experiment [3], in experiment [4] and in experiment [5] was inactive.
As for `COC(=O)C1=C(C)NC(C)=C(C(=O)O[C@@H]2CCCN(Cc3ccccc3)C2)[C@@H]1c1cccc([N+](=O)[O-])c1`, in experiment [1], the efficacy is 39.4%. The AC50 was 39.8 µM (active) in experiment [2] and 35.5 µM (active) in experiment [5]. The outcome in experiment [3] and in experiment [4] was inactive.
On to `CCCCN=C(N)N=C(N)N`, for which the efficacy in experiment [1] was 24.1%. Also, the call in experiment [2], in experiment [3], in experiment [4] and in experiment [5] was inactive.
As to `CC(C)=CCOc1ccc(/C=C/C(=O)c2ccc(OCC=C(C)C)cc2OCC(=O)O)cc1`, the efficacy in experiment [1] was -15.5%. Further, the compound was classed as inactive in experiment [2], in experiment [3], in experiment [4] and in experiment [5].
With `Clc1ccc(Nc2nnc(Cc3ccncc3)c3ccccc23)cc1`, the efficacy in experiment [1] was -25.3%. In addition, the AC50 in experiment [2] was 15.8 µM (active); in experiment [5] it was 31.6 µM (active). Moreover, the result in experiment [3] and in experiment [4] was inactive.
For `Cc1c(C)n(CCN(C)C)c2ccc(C(=O)OCCN(C)C)cc12`, the efficacy in experiment [1] was -26.4%. Moreover, the values for the AC50 in experiment [2], in experiment [3] and in experiment [5] were 2.24 µM (active), 2.51 µM (active) and 2.51 µM (active), respectively. In experiment [4], the compound was called inactive.
